Test results reported in PubChem BioAssay (NCATS).
Where “and” joins values, the source holds several entries; their conditions need not be identical. Equal values may be shown once. Records with an inconclusive call do not appear. Calls of active or inactive are those of the source. Unless noted, the call rests on the fitted dose curve; in most records, active means well fitted cell-killing curve with a large enough effect; inconclusive means small, poorly fitted or top-dose-only effect; inactive means flat fitted curve, though single readings scatter.

Legend:
[1] = Cell Viability - LYMP2-018 (AID 985);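 further: compound exposure lasted 24 hr at 37 °C; plate controls were DMSO only for no effect and tetraoctylammonium bromide at 92 µM for full effect; nearly all actives have a fitted effect of over 50% in size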
In short: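 Human lymphoblastoid LYMP2-018 cells, 2500/well, settled 5 hr at 37 C then exposed to compound 24 hr at 37 C; intracellular ATP measured by CellTiter-Glo luminescence. AC50 from Hill-equation concentration-response fits.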

[2] = Cell Viability - LYMP2-020 (AID 986);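 further: plate controls were DMSO only for no effect and tetraoctylammonium bromide at 92 µM for full effect; nearly all actives have a fitted effect of over 55% in size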
In short: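 Human lymphoblastoid LYMP2-020 cells (2500/well) preincubated 5 h at 37 C, then treated 24 h at 37 C. Viability measured as intracellular ATP by CellTiter-Glo luminescence after 30 min at room temperature; AC50 from Hill fits.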

[3] = Cell Viability - LYMP2-022 (AID 987);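 further: 0% = DMSO alone and full effect = tetraoctylammonium bromide at 92 µM; nearly all actives have a fitted effect of over 55% in size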
In short: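 LYMP2-022 lymphoblastoid cells (2500/well, complete medium) were treated with compounds for 24 hours at 37 C; intracellular ATP was then read by CellTiter-Glo luminescence after 30 min at room temperature. AC50 values were derived from Hill-equation fits.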

[4] = Cell Viability - LYMP2-024 (AID 988);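 further: plate controls were DMSO only for no effect and 92 µM tetraoctylammonium bromide for full effect; nearly all actives have a fitted effect of over 60% in size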
In short: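 Human lymphoblastoid LYMP2-024 cells (2500/well) rested 5 hr, then treated with compound for 24 hr at 37 C in complete medium. Viability was measured as intracellular ATP by CellTiter-Glo luminescence. AC50 values came from Hill-equation fits.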

[5] = Cell Viability - LYMP2-026 (AID 989); further: on the % scale 0 is the no-effect control and ±100 the full control effect; nearly all actives have a fitted effect of over 50% in size
In short: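 Human lymphoblastoid LYMP2-026 cells, 2500/well, exposed to compound 24 h at 37 C in complete medium. Viability as intracellular ATP by CellTiter-Glo luminescence; AC50 from Hill fits of qHTS concentration-response.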

[6] = Cell Viability - LYMP1-002 - Assay at 24 hr (AID 993); further: on the % scale 0 is the no-effect control and ±100 the full control effect
In short: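 Human lymphoblastoid LYMP1-002 cells (2500/well) treated 24 h at 37 °C; viability as intracellular ATP by CellTiter-Glo luminescence. Tetraoctylammonium bromide as positive control; AC50 from Hill-equation fits of qHTS concentration-response.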

[7] = Cell Viability - LYMP1-002 - Assay at 40 hr (AID 994);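 further: 0% = DMSO only and full inhibition = 92 µM tetraoctylammonium bromide; nearly all actives have a fitted effect of over 60% in size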
In short: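 LYMP1-002 human lymphoblastoid cells (2500/well, complete medium) were treated with compounds for 40 hr at 37 C. Intracellular ATP was measured by CellTiter-Glo luminescence, and AC50 values came from Hill-equation fits of concentration-response data; tetraoctylammonium bromide was the positive control.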

[8] = qHTS Assay for Lipid Storage Modulators (AID 1519; calls by dose curve; on activity change, negative = inhibition: on the % scale 0 is the no-effect control and ±100 the full control effect); conditions: Drosophila S3 cells, BODIPY lipid droplet/cell ratio, laser cytometry, cells loaded with oleic acid
In short: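 Cells seeded at 5,000 per well were treated with compounds over a concentration series and loaded with oleic acid (400 uM, as added). Lipid droplet fluorescence (488 nm excitation, 500-530 nm channel) was read by laser-scanning cytometry and normalized to 20 uM Triacsin C.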

[9] = measured here: cell count channel max response
[10] = measured here: lipid channel max response

Row | Compound | outcome [1] | outcome [2] | outcome [3] | outcome [4] | outcome [5] | outcome [6] | outcome [7] | activity change, negative = inhibition ([8]; at 25.7 µM (top of the series)) | max response [8, 9] | max response [8, 10] | activity change, negative = inhibition ([8]; at 57.5 µM (top of the series))
1 | Cc1c(N(C)C)c(=O)n(-c2ccccc2)n1C | inactive | inactive | inactive | inactive | inactive | inactive | inactive | -4.33% (inactive) | -0.692% | -4.11% | 
2 | Cc1cccc(Nc2ccccc2C(=O)O)c1C |  |  |  |  |  |  |  | -1.13% (inactive) | -7.11% and 0.438% | -8.71% and 19.7% | 13.8% (inactive)
3 | O=C(O)c1cc(=O)c2ccccc2o1 |  |  |  |  |  |  |  |  | 15.2% | 23.7% | 0.609% (inactive)
4 | CCCC(O)C(CC)CO (stereo not given) | inactive | inactive | inactive | inactive | inactive | inactive | inactive |  |  |  | 
5 | Cc1cc(C)nc(NS(=O)(=O)c2ccc(N)cc2)n1 | inactive | inactive | inactive | inactive | inactive | inactive | inactive | 1% (inactive) | -2.08% and -9.55% | -2.98% and 1.72% | 8.29% (inactive)
6 | CCCCOC(=O)c1ccc(N)cc1 | inactive | inactive | inactive | inactive | inactive | inactive | inactive | 0.621% (inactive) | -14.7% | -12.8% | 
7 | O=C(Cn1ccnc1[N+](=O)[O-])NCCO |  |  |  |  |  |  |  | -0.0007% (inactive) | -9.52% and 14.9% | -8.62% and 19.4% | 2.99% (inactive)
8 | O=C(O)c1ccccc1C(=O)Nc1ccc(S(=O)(=O)Nc2nccs2)cc1 |  |  |  |  |  |  |  | -0.565% (inactive) | -5.87% and 21% | -9.76% and 42% | 12.9% (inactive)
9 | CC(=O)OCC(COC(C)=O)OC(C)=O | inactive | inactive | inactive | inactive | inactive | inactive | inactive |  |  |  | 
10 | NC(N)=NS(=O)(=O)c1ccc(N)cc1 |  |  |  |  |  |  |  | -0.993% (inactive) | 1.84% and 2.06% | -0.509% and 12.7% | 6.41% (inactive)
11 | COc1ccc(O)cc1 | inactive | inactive | inactive | inactive | inactive | inactive | inactive |  |  |  | 
12 | CC(=O)Nc1cccc(O)c1 | inactive | inactive | inactive | inactive | inactive | inactive | inactive |  | 10% | 23.8% | 14.9% (inactive)
13 | CC(=O)Nc1ccccc1 | inactive | inactive | inactive | inactive | inactive | inactive | inactive |  | 6.17% | 17.6% | 8.44% (inactive)
14 | O=C1C(c2[nH]c3ccccc3c2O)=Nc2ccccc21 | inactive | inactive | inactive | inactive | inactive | inactive | inactive |  |  |  | 
15 | Cc1cc(=O)[nH]c(=S)[nH]1 | inactive | inactive | inactive | inactive | inactive | inactive | inactive |  |  |  | 
16 | CCCCCC(N)=O | inactive | inactive | inactive | inactive | inactive | inactive | inactive |  |  |  | 
17 | O=C(O)CCCCC1CCSS1 (stereo not given) | inactive | inactive | inactive | inactive | inactive | inactive | inactive |  | 11.5% | 16.4% | 3.99% (inactive)
18 | FC(F)(F)C(Cl)Br (stereo not given) | inactive | inactive | inactive | inactive | inactive | inactive | inactive |  |  |  | 
19 | CC(=O)NS(=O)(=O)c1ccc(N)cc1 | inactive | inactive | inactive | inactive | inactive | inactive | inactive |  |  |  | 
20 | CCN(CC)C(=O)c1cccc(C)c1 | inactive | inactive | inactive | inactive | inactive | inactive | inactive |  | 15.5% | 28.9% | 7.23% (inactive)
21 | NS(=O)(=O)c1cc2c(cc1C(F)(F)F)NCNS2(=O)=O |  |  |  |  |  |  |  | -1.44% (inactive) | -0.735% and 18.6% | -2.63% and 23.7% | 2.96% (inactive)
